# Test results reported in PubChem BioAssay.
# Biological target: Neurogenic locus notch homolog protein 2 (Homo sapiens) (UniProt Q04721)
# Test: Notch2 binders on small-molecule microarrays, primary screen, biochemical, small-molecule microarray, 635 nm fluorescence, stem cell growth factors (AID 1073)
# Conditions: Notch2 binding, higher = more signal
# Neurogenic locus notch homolog protein 2 (Homo sapiens), sequence (Q04721 whole entry, looked up): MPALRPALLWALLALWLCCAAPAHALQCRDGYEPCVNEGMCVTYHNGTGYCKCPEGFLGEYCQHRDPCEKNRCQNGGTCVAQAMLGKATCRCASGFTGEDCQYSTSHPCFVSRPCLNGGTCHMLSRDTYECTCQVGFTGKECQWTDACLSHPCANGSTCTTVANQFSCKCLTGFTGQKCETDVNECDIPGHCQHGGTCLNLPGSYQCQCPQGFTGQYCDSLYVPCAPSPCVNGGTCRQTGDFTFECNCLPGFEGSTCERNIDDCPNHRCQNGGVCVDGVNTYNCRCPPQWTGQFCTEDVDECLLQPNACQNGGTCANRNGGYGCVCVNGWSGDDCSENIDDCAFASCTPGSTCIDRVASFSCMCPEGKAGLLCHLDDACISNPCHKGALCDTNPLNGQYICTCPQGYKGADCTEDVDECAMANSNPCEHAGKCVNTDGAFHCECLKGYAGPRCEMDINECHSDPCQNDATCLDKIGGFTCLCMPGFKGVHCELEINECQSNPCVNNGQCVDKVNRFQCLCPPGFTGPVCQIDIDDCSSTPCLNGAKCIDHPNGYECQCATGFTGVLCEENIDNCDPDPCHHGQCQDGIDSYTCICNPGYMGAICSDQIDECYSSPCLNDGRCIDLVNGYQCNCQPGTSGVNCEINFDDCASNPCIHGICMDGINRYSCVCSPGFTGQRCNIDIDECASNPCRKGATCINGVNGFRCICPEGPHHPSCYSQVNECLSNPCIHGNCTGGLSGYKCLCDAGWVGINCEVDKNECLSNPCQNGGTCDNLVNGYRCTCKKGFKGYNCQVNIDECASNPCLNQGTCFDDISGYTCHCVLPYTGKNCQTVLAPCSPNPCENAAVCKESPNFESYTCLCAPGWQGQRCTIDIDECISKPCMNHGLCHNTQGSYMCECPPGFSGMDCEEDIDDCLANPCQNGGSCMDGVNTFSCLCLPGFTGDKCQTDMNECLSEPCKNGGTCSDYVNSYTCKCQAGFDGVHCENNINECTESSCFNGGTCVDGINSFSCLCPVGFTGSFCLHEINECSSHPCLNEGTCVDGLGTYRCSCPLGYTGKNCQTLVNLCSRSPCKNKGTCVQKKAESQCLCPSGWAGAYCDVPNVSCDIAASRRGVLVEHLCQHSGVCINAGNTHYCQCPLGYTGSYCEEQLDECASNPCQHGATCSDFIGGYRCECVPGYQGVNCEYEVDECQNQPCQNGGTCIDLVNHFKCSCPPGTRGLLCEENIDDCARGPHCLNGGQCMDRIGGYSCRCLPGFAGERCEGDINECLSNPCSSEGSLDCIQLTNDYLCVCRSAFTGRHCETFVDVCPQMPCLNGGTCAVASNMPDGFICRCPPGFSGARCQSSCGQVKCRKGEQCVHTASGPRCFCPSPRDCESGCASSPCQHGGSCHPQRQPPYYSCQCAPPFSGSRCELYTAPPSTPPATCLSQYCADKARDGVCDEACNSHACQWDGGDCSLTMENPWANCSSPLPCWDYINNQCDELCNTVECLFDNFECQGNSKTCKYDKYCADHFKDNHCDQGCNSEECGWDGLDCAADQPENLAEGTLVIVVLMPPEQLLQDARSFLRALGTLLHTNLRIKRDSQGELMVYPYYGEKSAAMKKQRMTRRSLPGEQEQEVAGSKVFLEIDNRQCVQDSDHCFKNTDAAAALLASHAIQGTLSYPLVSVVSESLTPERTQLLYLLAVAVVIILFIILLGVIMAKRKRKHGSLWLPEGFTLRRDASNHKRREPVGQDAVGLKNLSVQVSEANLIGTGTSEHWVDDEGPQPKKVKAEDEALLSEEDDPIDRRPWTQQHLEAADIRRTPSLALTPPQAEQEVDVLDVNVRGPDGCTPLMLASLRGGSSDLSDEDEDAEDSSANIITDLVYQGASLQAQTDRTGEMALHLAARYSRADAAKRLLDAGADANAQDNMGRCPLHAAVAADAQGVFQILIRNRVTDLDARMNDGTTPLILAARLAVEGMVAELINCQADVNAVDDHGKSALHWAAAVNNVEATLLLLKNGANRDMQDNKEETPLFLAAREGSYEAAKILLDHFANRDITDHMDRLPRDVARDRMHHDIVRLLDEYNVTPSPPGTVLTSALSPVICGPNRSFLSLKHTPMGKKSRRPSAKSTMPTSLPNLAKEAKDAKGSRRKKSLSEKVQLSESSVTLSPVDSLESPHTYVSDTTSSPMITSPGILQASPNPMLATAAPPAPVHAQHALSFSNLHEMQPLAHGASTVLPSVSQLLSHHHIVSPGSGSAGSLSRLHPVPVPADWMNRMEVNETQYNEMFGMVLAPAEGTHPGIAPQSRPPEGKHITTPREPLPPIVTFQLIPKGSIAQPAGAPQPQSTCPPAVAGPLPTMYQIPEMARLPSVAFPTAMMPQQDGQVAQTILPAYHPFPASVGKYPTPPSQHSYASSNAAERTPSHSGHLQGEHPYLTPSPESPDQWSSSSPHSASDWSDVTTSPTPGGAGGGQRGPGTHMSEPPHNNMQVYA
row,Structure (SMILES),composite z-score
1,O=C1O[C@H](c2ccccc2)[C@H](c2ccccc2)N2[C@H]1[C@@H](C(=O)N1CCN(c3ncccn3)CC1)[C@]1(C(=O)Nc3ccccc31)[C@H]2c1ccc(OCCO)cc1,1.18
2,COc1cc2c(cc1O)C(C)N(Cc1cccc(OC(F)(F)F)c1)CC2 (centres undefined),1.23
3,[N-]=[N+]=NCc1ccccc1C[C@@]1(C(=O)N2CCOCC2)N=C(c2ccc(OCCCO)cc2)O[C@@H]1c1ccccc1CN=[N+]=[N-],1.52
4,N[C@@H](Cc1ccccc1)Cn1cc(-c2ccccc2)nn1,0.0615
5,CC(=CC1CCCCC1)[C@@H](NC(=O)c1ccc(C(F)(F)F)cc1)c1ccc(-c2ccccc2)cc1,0.0836
6,CCOC(=O)C[C@H]1[C@H](OC(=O)c2ccccc2-c2ccccc2)[C@@H](NC(=O)c2ccc3ccccc3c2)c2cc(OCCCO)ccc2N1C(=O)c1ccc2ccccc2n1,0.135
7,CC(c1ccccc1)C(O)C1C=CC2C(=O)NC(=O)C2N1Nc1ccccn1 (centres undefined),1.5

# Biological target: Pro-neuregulin-1, membrane-bound isoform (Homo sapiens) (UniProt Q02297)
# Sequence (Q02297 whole entry, looked up, canonical isoform): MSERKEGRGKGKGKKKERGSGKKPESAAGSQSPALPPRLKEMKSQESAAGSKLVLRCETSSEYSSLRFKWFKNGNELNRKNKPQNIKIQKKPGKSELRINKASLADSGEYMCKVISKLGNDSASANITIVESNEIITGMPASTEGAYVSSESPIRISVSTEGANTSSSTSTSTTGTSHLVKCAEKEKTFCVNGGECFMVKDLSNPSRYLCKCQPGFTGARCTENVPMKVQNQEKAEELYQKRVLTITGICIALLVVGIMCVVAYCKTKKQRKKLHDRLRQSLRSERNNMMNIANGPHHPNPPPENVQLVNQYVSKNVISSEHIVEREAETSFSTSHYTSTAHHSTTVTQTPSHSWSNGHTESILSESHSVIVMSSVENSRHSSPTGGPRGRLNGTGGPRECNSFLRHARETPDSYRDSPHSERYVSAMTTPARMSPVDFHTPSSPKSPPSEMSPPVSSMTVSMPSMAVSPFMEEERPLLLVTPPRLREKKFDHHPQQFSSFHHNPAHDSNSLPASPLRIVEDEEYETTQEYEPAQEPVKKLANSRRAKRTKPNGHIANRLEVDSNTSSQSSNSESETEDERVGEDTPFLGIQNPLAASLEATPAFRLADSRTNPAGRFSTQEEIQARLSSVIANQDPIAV
# Test: NRG1 binders on small-molecule microarrays, primary screen, psychiatric disease protein project, biochemical, small-molecule microarray, fluorescence 635/667 (AID 1075);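 note: score combines 667 nm spot fluorescence with signal to noise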
# Conditions: NRG1 binding, 635 nm fluorescence, higher = more signal
row,Structure (SMILES),composite z-score
1,COCCOC(=O)N1C(=O)[C@@]2(c3cc(C#Cc4ccc(OC)cc4)ccc31)[C@H](C(=O)N1CCN(c3ncccn3)CC1)[C@H]1C(=O)O[C@H](c3ccccc3)[C@H](c3ccccc3)N1[C@@H]2c1ccc(O)cc1,0.169
2,COC(=O)C(CC#Cc1ccc2c(c1)[C@]1(C(=O)N2)[C@H](C(=O)NC[C@H](O)c2ccccc2)[C@H]2C(=O)O[C@H](c3ccccc3)[C@H](c3ccccc3)N2[C@@H]1c1ccc(OCCO)cc1)C(=O)OC,1.41
3,O=C1C2C=CC(C(O)c3ccc(-c4ccccc4)s3)N(n3cnnc3)C2C(=O)N1Cc1ccccc1 (centres undefined),0.802
4,O=c1cccc(C=Cc2ccccc2)o1,-0.458
5,C=C(C(=O)CC[C@H](OC(C)=O)c1ccc(OCCO)cc1)C(C)C,0.0987
6,CCCC[C@H]1OB(O)C[C@H]2C1=C(C)C[C@H]1C(=O)N(Cc3ccccc3)C(=O)[C@H]12,0.421
7,CCCCC(CC)C(O)C1C=CC2C(=O)N(c3ccccc3)C(=O)C2N1Nc1ccccc1 (centres undefined),0.796
8,O=C(OCCF)C1=CCC(c2cccc(Cl)c2)O1 (centres undefined),-0.0442
9,COCC1=C2[C@@H](CCc3ccccc3)OB(O)C[C@@H]2[C@@H]2C(=O)N(Cc3ccccc3)C(=O)[C@@H]2C1,0.0327
10,CC(C)C[C@@H]1NC(=O)[C@H]2C[C@@H](C(=O)NCCCCCNC(=O)CS)[C@@H](c3cccc(OCCO)c3)N2C1=O,1.03
11,COc1ccc(CCN2C(=O)[C@@]3(Cc4ccccc42)c2ccccc2C(=O)N(Cc2ccccc2Cl)[C@H]3c2ccc(CO)cc2)cc1,-0.221
12,CCCCCN1CC=CC23O[C@@H]4C=CCOC(=O)[C@@H]4[C@H]2C(=O)N(CCCO)[C@@H]3C1=O (some centres undefined),2.05
13,O=C1OCCC=C[C@H]2OC34C=CCN(Cc5ccccc5)C(=O)[C@H]3N(CCCCCCO)C(=O)[C@@H]4C12 (some centres undefined),1.88
14,CN(C)CCCCNC(=O)[C@H]1C[C@H]2C(=O)N[C@@H](Cc3ccccc3)C(=O)N2[C@H]1c1ccc(O)cc1,1.65
15,COCCOC(=O)N1C(=O)[C@@]2(c3cc(C#CCC(C(=O)OC)C(=O)OC)ccc31)[C@H](c1ccccc1OCCO)N1[C@H](c3ccccc3)[C@H](c3ccccc3)OC(=O)[C@H]1[C@@H]2C(=O)N1CCc2cc(OC)c(OC)cc2C1,1.09
16,COC(=O)[C@@]1(Cc2ccccc2)[C@H]2c3cc(C(=O)N(C)C)n(Cc4c(-c5ccccc5)noc4C)c3C[C@H]2CN1C(=O)c1ccccc1,1.81
17,O=C1C[C@@](C(=O)NC2CC2)(c2ccc([N+](=O)[O-])cc2)[C@@H](c2ccc(CO)cc2)N1CC12CC3CC(CC(C3)C1)C2,0.707
18,COCCOC(=O)N1C(=O)[C@@]2(c3cc(C#CC4=CCCCC4)ccc31)[C@H](C(=O)NC[C@H](O)c1ccccc1)[C@H]1C(=O)O[C@H](c3ccccc3)[C@H](c3ccccc3)N1[C@@H]2c1ccc(O)cc1,0.996
19,CC(C)NC(=O)[C@@]1(Cc2ccccc2I)c2ccccc2C(=O)N(Cc2ccccc2)[C@H]1c1ccc(CO)cc1,1.38
20,O=C1N(CCS(=O)(=O)c2ccccc2)c2ccccc2C[C@@]12COC(c1ccc(OCCCO)cc1)=N2,1.11
21,CC(C)(C)N1CC=CC23O[C@@H]4C=CCOC(=O)[C@@H]4[C@H]2C(=O)N(CCCCCO)[C@@H]3C1=O (some centres undefined),0.978
22,COCCOC(=O)N1C(=O)[C@@]2(c3cc(C#CCNC(N)=O)ccc31)[C@H](C(=O)N1CCN(c3ncccn3)CC1)[C@H]1C(=O)O[C@H](c3ccccc3)[C@H](c3ccccc3)N1[C@@H]2c1ccccc1OCCO,0.727
